Reference: PubChem BioAssay (Tox21)
A number with no mark means an inactive call. Active and inactive are the calls of the source. The call rests on the fitted dose curve.

The compounds below were run against Acetylcholinesterase (Homo sapiens) (UniProt P22303) (assay: Acetylcholinesterase (AChE) small molecule antagonists: enzyme-based qHTS assay with human liver microsomes (AID 1347399; further: nearly all actives have a fitted effect of over 60% in size)). Conditions: Potency: qHTS inhibition; outcome: qHTS inhibition; series mostly up to 115 µM; activity change, negative = inhibition: at the top concentration.
From the text: National Center for Advancing Translational Sciences [NCATS]
Division of Preclinical Innovation [DPI]
U.S. Environmental Protection Agency [EPA]
National Institutes of Environmental Health Sciences [NIEHS]
National Toxicology Program [NTP]
U.S. Food and Drug Administration [FDA]
Acetylcholinesterase (AChE) is the primary cholinesterase in the body that hydrolyzes a key neurotransmitter, acetylcholine. Inhibition of AChE activity can lead to neurotoxicity. The known inhibitors include organophosphorous pesticides (OP), chemical warfare agents, drugs, and various phytochemicals. Some compounds like OP compounds may need metabolic activation to be active AChE inhibitors. The cytochrome P450 (CYP) superfamily in the human microsomes is responsible for the metabolism of various endogenous and exogenous compounds.
An enzyme-based assay with the recombinant human AChE, human liver microsomes and Amplite Colormetric acetylcholinesterase assay kit (AAT Bioquest, Sunnyvale, CA) was used to evaluate compounds in the Tox21 10K library that need metabolic activation for AChE inhibition. The assay uses 5, 5-dithiobis-(2-nitrobenzoic acid) (DTNB) to quantify the thiocholine produced from the hydrolysis of acetylthiocholine by AChE.
Tox21 Assay Protocol Summary:
For the enzyme-based AChE assay with microsomes addition, a mixture of human AChE (50 mU/mL) and human liver microsomes (0.25 mg/mL, final concentration) in 3 uL/well was dispensed into black, clear-bottom 1536-well plates using a Multidrop Combi dispenser (Thermo Scientific, MA). Then, 23 nL of compound or DMSO (vehicle control) was transferred into the assay plates by a Pintool Station (Wako Automation, CA). Following compound addition, 1 uL of NADPH (0.25 mg/mL, final concentration) was transferred to the assay plate by a Flying Reagent Dispenser (Beckman Coulter, CA). The plates were incubated for 30 min at 37 C and 5% CO2, followed by the addition of 4 uL of colorimetric detection cocktail solution (DTNB, acetylthiocholine) into each well using a Flying Reagent Dispenser (Beckman Coulter, CA) and then 10 min incubation at room temperature.
On the % scale 0 is the no-effect control and ±100 the full control effect.

Chain of Acetylcholinesterase (Homo sapiens) (P22303 whole entry, looked up): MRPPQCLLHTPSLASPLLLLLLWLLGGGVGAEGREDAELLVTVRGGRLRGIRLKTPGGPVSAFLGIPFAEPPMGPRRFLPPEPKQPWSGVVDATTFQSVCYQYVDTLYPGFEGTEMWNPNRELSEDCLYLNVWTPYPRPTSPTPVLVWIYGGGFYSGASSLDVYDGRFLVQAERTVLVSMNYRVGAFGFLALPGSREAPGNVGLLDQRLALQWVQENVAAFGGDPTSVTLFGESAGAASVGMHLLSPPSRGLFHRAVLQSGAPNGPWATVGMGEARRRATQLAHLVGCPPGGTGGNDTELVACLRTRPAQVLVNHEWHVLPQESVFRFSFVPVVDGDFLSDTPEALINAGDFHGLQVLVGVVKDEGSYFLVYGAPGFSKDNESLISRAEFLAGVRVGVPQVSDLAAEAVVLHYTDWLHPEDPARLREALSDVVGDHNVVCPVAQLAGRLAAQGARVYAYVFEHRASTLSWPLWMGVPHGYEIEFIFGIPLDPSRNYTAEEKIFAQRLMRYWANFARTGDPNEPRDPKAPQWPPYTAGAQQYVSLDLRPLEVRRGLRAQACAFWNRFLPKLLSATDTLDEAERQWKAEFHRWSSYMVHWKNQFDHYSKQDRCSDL

In order of falling “activity change, negative = inhibition” value:
1. Oc1cccc(-c2c3nc(c(-c4cccc(O)c4)c4ccc([nH]4)c(-c4cccc(O)c4)c4nc(c(-c5cccc(O)c5)c5ccc2[nH]5)CC4)C=C3)c1  40.4% [at 53 µM]
2. CC(=O)SC[C@@H](C)C(=O)N1CCC[C@H]1C(=O)N[C@@H](Cc1ccccc1)C(=O)O  8.38% [at 53 µM]
3. Nc1ccc(C(=O)N2CC3CC(CN(Cc4ccccc4)C3)C2)cc1  2.8% [at 53 µM]
4. COc1cc(OC)nc(O[C@H](C(=O)O)C(OC)(c2ccccc2)c2ccccc2)n1  0.871% [at 53 µM]
5. CC(C)(Oc1ccc(Cl)cc1)C(=O)OCCCOC(=O)C(C)(C)Oc1ccc(Cl)cc1  0.168% [at 53 µM]
6. CC(C)(C)CC(=O)OCC(=O)[C@@]1(O)CC[C@H]2[C@@H]3CCC4=CC(=O)C=C[C@]4(C)[C@H]3[C@@H](O)C[C@@]21C  -0.42% [at 53 µM]
7. Cc1cccc(Nc2ccncc2S(=O)(=O)NC(=O)NC(C)C)c1  -0.726% [at 53 µM]
8. CCCCCCCCCCCC(=O)OCC(C)OC(=O)CCCCC(=O)O (stereo not given)  -0.728% [at 53 µM]

In order of rising “activity change, negative = inhibition” value:
1. CC1(C)[C@H]2CC[C@]1(C)C(=O)C2  -2.75%
2. Cc1ccc(S(=O)(=O)NC2CCCCC2)cc1  -2.04%
3. CCCCC/C(=C\c1ccccc1)CO  -1.77%
4. CCC(C)OC(=O)N1CCCCC1CCO (stereo not given)  -1.74%
5. C=CC(=O)OCC(CO)(COCC(COC(=O)C=C)(COC(=O)C=C)COC(=O)C=C)COC(=O)C=C  -1.54%
6. CC(=O)OC/C=C(/C)CCC=C(C)C  -1.08%
7. O=C1Nc2ccccc2C1=O  -0.972%
8. Clc1nc2ccccc2s1  -0.65%
9. CCC(=O)Nc1cccc(N)c1  -0.611%
10. CCCCOC(=O)C(C)Oc1ccc(Oc2ccc(C(F)(F)F)cn2)cc1 (stereo not given)  -0.513%
11. C=C(C)C(=O)OCCOCCOCCOCCOC(=O)C(=C)C  -0.291%
12. CC(C)N=C=NC(C)C  0%
13. CCCCC[Si](OCC)(OCC)OCC  0.153%
14. CC(C)(C)C1CCCCC1O (stereo not given)  0.153%
15. CCCCCCCCCCCCCCBr  0.17%
16. Cc1c(C)c2c(c(C)c1O)CC[C@@](C)(CCC[C@H](C)CCC[C@H](C)CCCC(C)C)O2  0.65%
17. CCNc1cc(O)ccc1C  1.53%
18. Nc1cc(Cl)c([N+](=O)[O-])cc1O  12.3%
19. CC1=NN(c2cc(S(=O)(=O)O)ccc2Cl)C(=O)C1N=Nc1ccccc1 (stereo not given)  34.9%

In the case of CCOCCOCCOCCO, the Potency is reported as “inactive”.
In the case of CC(C)(C)[C@@H](O)[C@@H](Cc1ccc(Cl)cc1)n1cncn1, the Potency is reported as “inactive”.
With CCCCCCCCCC the Potency was “inactive”.
O=c1cc(-c2ccc(O)cc2)oc2cc(O)cc(O)c12 was tested, and the Potency was “inactive”.
With COC1=CC(=O)C[C@@H](C)[C@]12Oc1c(Cl)c(OC)cc(OC)c1C2=O the Potency was “inactive”.
CCCCCC(C)=O was tested, and the Potency was “inactive”.
With Cc1cccc(C)c1O the Potency was “inactive”.
With OC[C@@H](O)[C@@H](O)[C@H](O)[C@H](O)CO the Potency was “inactive”.
With O=c1n(CC2CO2)c(=O)n(CC2CO2)c(=O)n1CC1CO1 (stereo not given) the Potency was “inactive”.
O=c1[nH]c(=O)n([C@H]2C[C@H](O)[C@@H](CO)O2)cc1Br was tested, and the Potency was “inactive”.
For CC(CCl)OP(=O)(OC(C)CCl)OC(C)CCl (stereo not given), the Potency was “inactive”.

In order of falling activity change, negative = inhibition:
1. CCCCCCCCCCCCCCCCBr  0.57% [at 23.6 µM]
2. CN1CCN(c2c(F)cc3c(=O)c(C(=O)O)cn4c3c2OCN4C)CC1  -0.167% [at 23.6 µM]
